Drawing on the antibiotic and cytotoxicity screens of Wong et al. (2023), this text covers cytotoxicity call for 40 compounds.

The campaign covered roughly 39,000 compounds. About 3,300 (8.5%) were called active. Only a selection was taken, and actives are over-represented in it overall.

For this experiment, the system named is HepG2. The experiment in a line: cytotoxicity call (relative viability < 0.9). The settings on record: 10 µM.
As for `C[C@@H]1CCCCO[C@@H](CN(C)C(=O)Nc2ccccc2)[C@H](C)CN([C@@H](C)CO)C(=O)c2cc(NS(=O)(=O)c3ccc(F)cc3)ccc2O1`, the cytotoxicity call is “inactive”.

Turning to `CC(=O)O[C@H]1CCS(=O)(=O)C1`, the cytotoxicity call is “inactive”.

In the case of `Cc1ccc(S(=O)(=O)Nc2ccc3c(c2)C(=O)N([C@H](C)CO)C[C@@H](C)[C@H](CN(C)Cc2ccc(C(F)(F)F)cc2)OCCCC[C@@H](C)O3)cc1`, the cytotoxicity call is “active”.

On to `O=C(Cn1cnnn1)NC1C(=O)N2C(C(=O)O)=C(CSc3nncs3)CSC12` (stereo not given), for which the cytotoxicity call was “inactive”.

Take `O=C(/C=C/c1ccc(O)c(O)c1)O[C@@H]1[C@H](O)C[C@@](O)(C(=O)O)C[C@H]1OC(=O)/C=C/c1ccc(O)c(O)c1`: the cytotoxicity call is “inactive”.

Consider `C[C@@H]1CCCCO[C@H](CN(C)S(=O)(=O)c2ccccc2)[C@@H](C)CN([C@@H](C)CO)C(=O)c2cc(NS(=O)(=O)c3cn(C)cn3)ccc2O1`, for which the cytotoxicity call was “inactive”.

For the compound `CCCN(C)C[C@H]1OCCCC[C@H](C)Oc2ccc(NS(=O)(=O)c3ccc(Cl)cc3)cc2C(=O)N([C@H](C)CO)C[C@H]1C`, the cytotoxicity call is “inactive”.

On to `C[C@H](CO)N1C[C@H](C)[C@@H](CN(C)Cc2ccc(-c3ccccc3)cc2)Oc2ccc(NC(=O)c3ccncc3)cc2CC1=O`, for which the cytotoxicity call is “inactive”.

For the compound `C[C@@H]1CN([C@@H](C)CO)C(=O)c2cc(NC(=O)Nc3ccc4c(c3)OCO4)ccc2O[C@@H]1CN(C)C(=O)Nc1ccc(C(F)(F)F)cc1`, the cytotoxicity call was “inactive”.

With `N[C@H](CO)C(=O)O`, the cytotoxicity call was “inactive”.

For `C[C@H]1CN([C@@H](C)CO)C(=O)Cc2cc(NC(=O)Cc3ccccc3)ccc2O[C@@H]1CN(C)Cc1ccc(-c2ccccc2)cc1`, the cytotoxicity call was “inactive”.

As for `COc1ccc(S(=O)(=O)N(C)C[C@@H]2Oc3ccc(NC(=O)Cc4ccccc4)cc3CC(=O)N([C@@H](C)CO)C[C@H]2C)cc1`, the cytotoxicity call was “inactive”.

As for `CO[C@@H]1[C@H](N(C)C(=O)c2ccccc2)C[C@H]2O[C@]1(C)n1c3ccccc3c3c4c(c5c6ccccc6n2c5c31)C(=O)NC4`, the cytotoxicity call is “active”.

For `CN(CCO)c1ccccn1`, the cytotoxicity call is “inactive”.

As for `Cc1cc2cc(C)nn2c(N)n1`, the cytotoxicity call was “inactive”.

Take `Cc1ccc(S(=O)(=O)N(C)C[C@@H]2OCCCC[C@@H](C)Oc3ccc(NS(=O)(=O)c4ccc(F)cc4)cc3C(=O)N([C@H](C)CO)C[C@H]2C)cc1`: the cytotoxicity call was “active”.

As for `C[C@@H]1CCCCO[C@H](CN(C)C(=O)Nc2cccc3ccccc23)[C@H](C)CN([C@H](C)CO)C(=O)c2cc(NS(=O)(=O)c3cn(C)cn3)ccc2O1`, the cytotoxicity call was “active”.

On to `CC(=O)NCC(=O)N1CCC2(CC1)C(=O)N(CC1CC1)CCN2C`, for which the cytotoxicity call was “inactive”.

`C[C@@H]1CN([C@H](C)CO)C(=O)c2cccc(NS(=O)(=O)c3ccc(Cl)cc3)c2O[C@@H]1CN(C)Cc1ccc(C(F)(F)F)cc1`: the cytotoxicity call is “inactive”.

For the compound `C[C@@H]1CCCCO[C@@H](CN(C)C(=O)Nc2ccc(C(F)(F)F)cc2)[C@H](C)CN([C@@H](C)CO)C(=O)c2cc(NC(=O)CCC(F)(F)F)ccc2O1`, the cytotoxicity call is “inactive”.

As for `C[C@H](CO)N1C[C@H](C)[C@H](CN(C)Cc2ccc(Oc3ccccc3)cc2)Oc2ccc(NC(=O)c3ccncc3)cc2C1=O`, the cytotoxicity call is “active”.

For the compound `CO[C@H]1CN(C)C(=O)c2ccc(NC(=O)NC(C)C)cc2OC[C@H](C)N(Cc2ccc(-c3ccccn3)cc2)C[C@@H]1C`, the cytotoxicity call is “inactive”.

In the case of `CC(C)NC(=O)Nc1ccc2c(c1)C(=O)N([C@@H](C)CO)C[C@H](C)[C@@H](CN(C)Cc1ccc(C(=O)O)cc1)O2`, the cytotoxicity call was “inactive”.

Take `C[C@@H]1CN([C@@H](C)CO)C(=O)c2cc(NS(=O)(=O)c3ccc(F)cc3)ccc2O[C@@H](C)CCCCO[C@@H]1CN(C)S(=O)(=O)c1ccc(Cl)cc1`: the cytotoxicity call was “inactive”.

With `C[C@@H]1CN([C@@H](C)CO)C(=O)c2cccc(NS(=O)(=O)c3ccc(F)cc3)c2O[C@@H]1CN(C)S(=O)(=O)c1cn(C)cn1`, the cytotoxicity call was “inactive”.

Regarding `C[C@H]1CCCCO[C@H](CN(C)CC2CC2)[C@@H](C)CN([C@@H](C)CO)C(=O)c2cc(NC(=O)Nc3ccccc3)ccc2O1`, the cytotoxicity call was “inactive”.

Take `CC1=C(/C=C/C(C)=C/C=C/C(C)=C/C=C/C=C(C)/C=C/C=C(C)/C=C/C2=C(C)C(=O)[C@@H](O)CC2(C)C)C(C)(C)C[C@H](O)C1=O`: the cytotoxicity call is “inactive”.

In the case of `O=C(O)c1cn2cccc(O)c2n1`, the cytotoxicity call was “inactive”.

For the compound `C[C@@H]1CN([C@@H](C)CO)C(=O)c2cc(NS(=O)(=O)c3ccc(F)cc3)ccc2O[C@@H]1CN(C)Cc1ccc(-c2ccccc2)cc1`, the cytotoxicity call was “active”.

For `C[C@@H]1CCCCO[C@@H](CN(C)CC2CC2)[C@@H](C)CN([C@H](C)CO)C(=O)c2cc(NC(=O)Nc3ccc4c(c3)OCO4)ccc2O1`, the cytotoxicity call was “inactive”.

For the compound `Cc1ccc(S[C@]2(C(=O)NC(C)C)CC(=O)N(Cc3cc(C(F)(F)F)cc(C(F)(F)F)c3)[C@@H]2c2ccc(CO)cc2)cc1`, the cytotoxicity call is “inactive”.

For `O=C(C[C@@H]1CC[C@@H]2[C@H](COC[C@H](O)CN2S(=O)(=O)c2ccc(Oc3ccccc3)cc2)O1)NC1CCC1`, the cytotoxicity call is “inactive”.

On to `COc1ccc(S(=O)(=O)N(C)C[C@@H]2Oc3ncc(C#Cc4ccc(OC)c(OC)c4)cc3C(=O)N([C@H](C)CO)C[C@@H]2C)cc1`, for which the cytotoxicity call was “active”.

Consider `NCC1CCN(Cc2ccccc2)CC1`, for which the cytotoxicity call is “inactive”.

With `O=C(O)[C@H]1Cc2ccccc2CN1`, the cytotoxicity call is “inactive”.

For `C[C@H]1CN([C@@H](C)CO)C(=O)c2cc(NC(=O)Nc3ccc4c(c3)OCO4)ccc2O[C@H]1CN(C)Cc1ccc(Cl)c(Cl)c1`, the cytotoxicity call was “inactive”.

Turning to `O=C(C[C@@H]1CC[C@@H](NC(=O)C2CC2)[C@@H](CO)O1)NCCCN1CCOCC1`, the cytotoxicity call is “inactive”.

On to `C[C@H](CO)N1C[C@H](C)[C@H](CN(C)Cc2cncnc2)Oc2cc(C#CC3CCCC3)ccc2S1(=O)=O`, for which the cytotoxicity call is “inactive”.

On to `CN(C)CC(=O)N[C@@H]1CC[C@@H](CCNS(=O)(=O)c2ccccc2)O[C@H]1CO`, for which the cytotoxicity call was “inactive”.

Take `COc1ccc(CN(C)C[C@@H]2OCCCC[C@@H](C)Oc3ccc(NC(=O)NC(C)C)cc3C(=O)N([C@H](C)CO)C[C@@H]2C)cc1`: the cytotoxicity call is “inactive”.
